Our source for the Potency, max response and outcome values is PubChem BioAssay (NCATS).

In assay [1] the test system is HB3. The assay can be described thus: qHTS profiling for inhibitors of Plasmodium falciparum proliferation (AID 504749). As to conditions: P. falciparum in erythrocytes, SYBR Green DNA, 72 h; series mostly up to 28.7 µM. The procedure, abridged:
(§1)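 Readout was DNA-dye fluorescence from lysed cultures, ex 485/em 535 nm. Parasitized red cells had grown 72 h with compound; data scaled between 0.29 uM artemisinin and DMSO wells and corrected using vehicle-only plates.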

The test system of assay [2] is ICS. The description is as above. As to conditions: P. falciparum in erythrocytes, SYBR Green DNA, 72 h; series mostly up to 28.7 µM. The method in brief:
as §1

Assay [3] concerns JCK. Described as above. Particulars: P. falciparum in erythrocytes, SYBR Green DNA, 72 h; series mostly up to 28.7 µM. The procedure, abridged: as §1
The test system of assay [4] is PC15. The assay is described as above. Particulars: P. falciparum in erythrocytes, SYBR Green DNA, 72 h; series mostly up to 28.7 µM. The method in brief:
as §1

The subject of assay [5] is PC49. The description is as above. As to conditions: P. falciparum in erythrocytes, SYBR Green DNA, 72 h; series mostly up to 28.7 µM. The procedure, abridged:
as §1

Assay [6] concerns W2. The description is as above. As to conditions: P. falciparum in erythrocytes, SYBR Green DNA, 72 h; series mostly up to 28.7 µM. The procedure, abridged: as §1
Assay [7] has as its system CRL-7250. Put plainly: Cytotoxic Profiling of Annotated Libraries Using Quantitative High-Throughput Screening (AID 1296008). For max response: % is set by controls: 0 for no effect and ±100 for the full control effect. Particulars: Five cell lines viability, CellTiter-Glo ATP luminescence, 48-72 h; max response: hits give low values. The procedure, abridged: (§2)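 Cells exposed to compounds for 48 or 72 hr at 37 degrees Celsius. Viability read as ATP-coupled luminescence with CellTiter-Glo after 10 min at room temperature.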

Assay [8] has as its system HEK293. Described as above. Particulars: Five cell lines viability, CellTiter-Glo ATP luminescence, 48-72 h; max response: hits give low values. The procedure, abridged: as §2
The test system of assay [9] is HaCat. The description is as above. Particulars: Five cell lines viability, CellTiter-Glo ATP luminescence, 48-72 h; max response: hits give low values. The procedure, abridged: as §2
Assay [10] deals with KB-3-1. Described as above. As to conditions: Five cell lines viability, CellTiter-Glo ATP luminescence, 48-72 h; max response: hits give low values. The method in brief:
as §2

In assay [11] the test system is NIH3T3. The description is as above. As to conditions: Five cell lines viability, CellTiter-Glo ATP luminescence, 48-72 h; max response: hits give low values. The method in brief:
as §2

Assay [12] has as its system N140. Put plainly: qHTS profiling for inhibitors of Plasmodium falciparum proliferation (AID 504749). Particulars: P. falciparum in erythrocytes, SYBR Green DNA, 72 h; series mostly up to 28.7 µM. The method in brief: as §1
The test system of assay [13] is P93_24. The assay is described as above. As to conditions: P. falciparum in erythrocytes, SYBR Green DNA, 72 h; series mostly up to 28.7 µM. The method in brief:
as §1

Assay [14] relates to P94_40. The assay is described as above. Particulars: P. falciparum in erythrocytes, SYBR Green DNA, 72 h; series mostly up to 28.7 µM. The procedure, abridged:
as §1

Assay [15] has as its system PAD. Described as above. As to conditions: P. falciparum in erythrocytes, SYBR Green DNA, 72 h; series mostly up to 28.7 µM. The procedure, abridged:
as §1

The subject of assay [16] is PC26. The assay is described as above. As to conditions: P. falciparum in erythrocytes, SYBR Green DNA, 72 h; series mostly up to 28.7 µM. The method in brief: as §1
For assay [17], the system named is SC27B. The assay is described as above. Particulars: P. falciparum in erythrocytes, SYBR Green DNA, 72 h; series mostly up to 28.7 µM. The method in brief: as §1
The subject of assay [18] is TAB109. The description is as above. As to conditions: P. falciparum in erythrocytes, SYBR Green DNA, 72 h; series mostly up to 28.7 µM. The procedure, abridged: as §1
For assay [19], the system named is TAB113. The description is as above. Particulars: P. falciparum in erythrocytes, SYBR Green DNA, 72 h; series mostly up to 28.7 µM. The procedure, abridged:
as §1

Assay [20] has as its system TAB165. The assay is described as above. As to conditions: P. falciparum in erythrocytes, SYBR Green DNA, 72 h; series mostly up to 28.7 µM. The procedure, abridged:
as §1

Records with an inconclusive call do not appear. A number with no mark means an inactive call. Calls of active or inactive are those of the source. Calls come from the whole dose curve; as a rule, active = well fitted inhibition curve with a large enough effect; inconclusive = small, poorly fitted or top-dose-only effect; inactive = flat fitted curve, though single readings scatter.
Note: nearly all actives have a fitted effect of over 60% in size.
Potency is the fitted concentration of half-maximal effect.

`CN1CCN(C2=Nc3ccccc3Sc3ccc(Cl)cc32)CC1`: the Potency entry in assay [1], in assay [3], in assay [4] and in assay [5] was “inactive” each time. Further, the Potency was 11.2 µM (active) in assay [2] and 3.79 µM (active) in assay [6]. Further, the max response in assay [7] was -8.62%; in assay [8], -15.3%; in [9], -2.52%; in assay [10] it was -8.12%; in assay [11], -1.36%.
In the case of `CC(=O)Nc1ccc(S(=O)(=O)Nc2ccc([N+](=O)[O-])cc2)cc1`, the Potency result in assay [1], in [2], in [3], in [12], in assay [13] and in assay [14] was “inactive” each time. Also, the Potency entry in [15], in assay [4], in [16], in [5], in assay [17] and in assay [18] was “inactive” throughout. The Potency entry in assay [19], in assay [20] and in assay [6] was “inactive” throughout. The max response in assay [7] was -4.42%; in [8], -4.06%; in assay [10], 15%; in [11], 3.15%. In addition, the call in [9] was inactive.
On to `Nc1nc(-c2ccccc2)c(Br)c(=O)[nH]1`, for which the Potency result in assay [1], in assay [2], in [3], in assay [12], in assay [13] and in assay [14] was “inactive” in each case. In addition, the Potency entry in [15], in assay [4], in assay [16], in assay [5], in [17] and in [18] was “inactive” each time. For the same molecule, the Potency entry in assay [19], in [20] and in [6] was “inactive” in each case. Moreover, the max response is -18.3% in assay [7]; -28.5% in assay [8]; -7.63% in assay [9]; 4.06% in assay [10]; -18.4% in assay [11].
Turning to `C/C=C/c1ccc(O)c(OC)c1`, the Potency result in [1], in assay [3], in [12], in [14], in assay [15] and in [4] was “inactive” throughout. The Potency result in [16], in [5], in [17], in assay [18], in assay [19] and in assay [20] was “inactive” each time. In addition, the Potency entry in [6] is “inactive”. Moreover, the max response in assay [7] was -0.654%; in [8], -2.94%; in assay [10] it was -3.67%; in assay [11], -0.28%. The result in assay [9] was inactive.
For `CCOCCn1c(N2CCCN(C)CC2)nc2ccccc21`, the Potency result in [1], in assay [3], in assay [12], in [13], in assay [14] and in assay [17] was “inactive” throughout. Further, the Potency entry in assay [19] and in assay [20] was “inactive” throughout. Moreover, the Potency in assay [6] is 4.78 µM (active). The max response in assay [7] was -16.3%; in [8], -5.73%; in [9], 1.76%; in assay [10], -16.6%; in assay [11] it was -0.586%.
In the case of `CCc1oc2ccccc2c1C(=O)c1cc(Br)c(O)c(Br)c1`, the Potency entry in assay [1], in [2], in assay [3], in assay [12], in assay [13] and in [14] was “inactive” each time. Further, the Potency entry in [15], in assay [4], in [16], in [5], in assay [17] and in assay [18] was “inactive” in each case. Moreover, the Potency result in assay [19], in assay [20] and in assay [6] was “inactive” in each case. Besides, the max response is 0.197% in assay [7], -23.3% in assay [8], -3.26% in assay [10] and -25.3% in [11]. Moreover, in [9], the molecule was classed as inactive.
Consider `NCCNC(=O)c1ccc(Cl)cn1`, for which the Potency entry in [1], in assay [2], in assay [3], in assay [12], in [13] and in [14] was “inactive” throughout. Besides, the Potency entry in [15], in assay [4], in [16], in assay [5], in [17] and in [18] was “inactive” throughout. Further, the Potency result in [19], in assay [20] and in [6] was “inactive” in each case. Moreover, the result in [7] and in assay [9] was inactive. Besides, the figures for the max response in assay [8], in assay [10] and in assay [11] were -1.7%, -16.4% and 2.21%, respectively.
In the case of `CCCCc1cc2ccccc2c(OCCN(C)C)n1`, the Potency entry in assay [1], in assay [3], in assay [12], in assay [13], in [14] and in assay [15] was “inactive” each time. Also, the Potency entry in assay [4], in assay [16], in [5], in [17], in assay [18] and in [19] was “inactive” throughout. Further, the Potency entry in [20] was “inactive”. The max response in [7] was -9.77%; in [10], -3.23%; in assay [11], -15.9%. For the same molecule, the Potency in assay [8] is 18.8 µM (active). In addition, the outcome in assay [9] was inactive.
For the molecule `CCOC(=O)Nc1ccc2c(c1)N(C(=O)CCN1CCOCC1)c1ccccc1S2`, the Potency entry in [1], in [2], in assay [3], in assay [12], in assay [13] and in [14] was “inactive” each time. Besides, the Potency result in assay [15], in assay [4], in [16], in [5], in assay [17] and in [18] was “inactive” throughout. Further, the Potency entry in assay [19], in assay [20] and in assay [6] was “inactive” throughout. In addition, the max response in assay [7] is -6.24%; in assay [8], -28.3%; in assay [9], -10.7%; in [10] it was 0.404%; in assay [11], -4.09%.
Regarding `Cc1c(-c2ccccc2)oc2c(C(=O)OCCN3CCCCC3)cccc2c1=O`, the Potency result in [1], in assay [2], in assay [3], in assay [12], in assay [13] and in assay [14] was “inactive” in each case. Moreover, the Potency result in [15], in assay [4], in assay [16], in [5], in assay [17] and in [18] was “inactive” in each case. Moreover, the Potency entry in [19], in assay [20] and in assay [6] was “inactive” each time. Further, the max response in assay [7] is -1.78%; in assay [8], -20.2%; in assay [9], 3.56%; in assay [11], 3.38%.
`Cc1ccc(-c2ncc(Cl)cc2-c2ccc(S(C)(=O)=O)cc2)cn1`: the Potency in [14] is 11.2 µM (active). Besides, the max response was -1.19% in assay [7]; 4.1% in assay [8]; -27.8% in assay [9]; -5.38% in [10]; -3.08% in [11].
For the molecule `CC(C)[N+](C)(C)CC(O)COc1cccc2ccccc12` (centres undefined), the Potency result in assay [3], in assay [12], in assay [15], in assay [4], in [16] and in assay [5] was “inactive” in each case. Besides, the Potency result in assay [17], in assay [19] and in [6] was “inactive” each time. Further, the max response was -19.4% in assay [7]; -10.5% in assay [8]; -6.06% in [9]; -4.04% in assay [10]; -0.944% in assay [11].
For the molecule `CC(C)(C)NCC(O)COc1cccc2c1C[C@H](O)[C@H](O)C2` (some centres undefined), the call in assay [7] and in [9] was inactive. For the same molecule, the figures for the max response in assay [8] and in assay [11] were -3.77% and -4.22%, respectively.
